# Paper PMC12350791
# Assays:
# Assay in all cases: cross-linking mass spectrometry
# Conditions in all cases: DSBSO, in cells or nuclear extract, not told apart
# HNRNPD = HNRNPD (UniProt Q14103)
# KPNB1 = KPNB1 (UniProt Q14974)
# ELP5 = ELP5 (UniProt Q8TE02)
# HBA1 = HBA1 (UniProt P69905)
# INCENP = INCENP (UniProt Q9NQS7)
# LSM4 = LSM4 (UniProt Q9Y4Z0)
# MAD1L1 = MAD1L1 (UniProt Q9Y6D9)
# MAP1B = MAP1B (UniProt P46821)
# MAPK14 = MAPK14 (UniProt Q16539)
# MARS1 = MARS1 (UniProt P56192)
# MBOAT7 = MBOAT7 (UniProt Q96N66)
# MCM2 = MCM2 (UniProt P49736)
# MCM6 = MCM6 (UniProt Q14566)
# MCM6, sequence (Q14566 whole entry): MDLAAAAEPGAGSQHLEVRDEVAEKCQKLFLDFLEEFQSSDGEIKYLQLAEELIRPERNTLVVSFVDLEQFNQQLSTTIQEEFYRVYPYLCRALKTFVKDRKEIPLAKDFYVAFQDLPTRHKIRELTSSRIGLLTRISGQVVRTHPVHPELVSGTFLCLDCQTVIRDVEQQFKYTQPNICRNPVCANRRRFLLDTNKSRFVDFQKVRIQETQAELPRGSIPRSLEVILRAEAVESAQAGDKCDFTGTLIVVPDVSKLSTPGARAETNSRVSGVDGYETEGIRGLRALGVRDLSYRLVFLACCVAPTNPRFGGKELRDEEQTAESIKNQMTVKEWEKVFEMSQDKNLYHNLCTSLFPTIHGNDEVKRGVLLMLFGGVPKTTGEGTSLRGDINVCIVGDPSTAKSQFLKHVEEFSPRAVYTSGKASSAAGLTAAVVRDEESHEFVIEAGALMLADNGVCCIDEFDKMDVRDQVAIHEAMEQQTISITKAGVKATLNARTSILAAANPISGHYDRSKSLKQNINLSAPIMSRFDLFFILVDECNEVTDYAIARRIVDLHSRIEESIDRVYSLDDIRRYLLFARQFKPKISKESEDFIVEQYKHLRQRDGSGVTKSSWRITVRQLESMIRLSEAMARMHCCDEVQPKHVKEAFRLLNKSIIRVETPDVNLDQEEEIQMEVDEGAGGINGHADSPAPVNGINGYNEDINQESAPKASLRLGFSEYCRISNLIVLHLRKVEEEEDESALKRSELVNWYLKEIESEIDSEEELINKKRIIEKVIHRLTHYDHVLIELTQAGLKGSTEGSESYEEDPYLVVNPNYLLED
# MCM7 = MCM7 (UniProt P33993)
# MED4 = MED4 (UniProt Q9NPJ6)
# MYDGF = MYDGF (UniProt Q969H8)
# MYH9 = MYH9 (UniProt P35579)
# MYO9B = MYO9B (UniProt Q13459)
# NAP1L4 = NAP1L4 (UniProt Q99733)
# NCAPD2 = NCAPD2 (UniProt Q15021)
# NCBP1 = NCBP1 (UniProt Q09161)
# NDUFA5 = NDUFA5 (UniProt Q16718)
# NDUFA6 = NDUFA6 (UniProt P56556)
# NDUFAF4 = NDUFAF4 (UniProt Q9P032)
# NDUFS2 = NDUFS2 (UniProt O75306)
# NIP7 = NIP7 (UniProt Q9Y221)
# NMI = NMI (UniProt Q13287)
# NOC4L = NOC4L (UniProt Q9BVI4)
# NOL7 = NOL7 (UniProt Q9UMY1)
# NPM1 = NPM1 (UniProt P06748)
# NUDT5 = NUDT5 (UniProt Q9UKK9)
# NUP160 = NUP160 (UniProt Q12769)
# RAE1 = RAE1 (UniProt P78406)
# NUP50 = NUP50 (UniProt Q9UKX7)
# NUP62 = NUP62 (UniProt P37198)
# NUP85 = NUP85 (UniProt Q9BW27)
# NUP88 = NUP88 (UniProt Q99567)
# OSBPL11 = OSBPL11 (UniProt Q9BXB4)
# PAFAH1B2 = PAFAH1B2 (UniProt P68402)
# PAM16 = PAM16 (UniProt Q9Y3D7)
# PAXBP1 = PAXBP1 (UniProt Q9Y5B6)
# PDE4DIP = PDE4DIP (UniProt Q5VU43)
# PELP1 = PELP1 (UniProt Q8IZL8)
# PFKP = PFKP (UniProt Q01813)
# PHC2 = PHC2 (UniProt Q8IXK0)
# PNN = PNN (UniProt Q9H307)
# PNO1 = PNO1 (UniProt Q9NRX1)
# RPL23A = RPL23A (UniProt P62750)
# PRPF31 = PRPF31 (UniProt Q8WWY3)
# PSME2 = PSME2 (UniProt Q9UL46)
# PUF60 = PUF60 (UniProt Q9UHX1)
# RAD50 = RAD50 (UniProt Q92878)
# RAD50, sequence (Q92878 whole entry): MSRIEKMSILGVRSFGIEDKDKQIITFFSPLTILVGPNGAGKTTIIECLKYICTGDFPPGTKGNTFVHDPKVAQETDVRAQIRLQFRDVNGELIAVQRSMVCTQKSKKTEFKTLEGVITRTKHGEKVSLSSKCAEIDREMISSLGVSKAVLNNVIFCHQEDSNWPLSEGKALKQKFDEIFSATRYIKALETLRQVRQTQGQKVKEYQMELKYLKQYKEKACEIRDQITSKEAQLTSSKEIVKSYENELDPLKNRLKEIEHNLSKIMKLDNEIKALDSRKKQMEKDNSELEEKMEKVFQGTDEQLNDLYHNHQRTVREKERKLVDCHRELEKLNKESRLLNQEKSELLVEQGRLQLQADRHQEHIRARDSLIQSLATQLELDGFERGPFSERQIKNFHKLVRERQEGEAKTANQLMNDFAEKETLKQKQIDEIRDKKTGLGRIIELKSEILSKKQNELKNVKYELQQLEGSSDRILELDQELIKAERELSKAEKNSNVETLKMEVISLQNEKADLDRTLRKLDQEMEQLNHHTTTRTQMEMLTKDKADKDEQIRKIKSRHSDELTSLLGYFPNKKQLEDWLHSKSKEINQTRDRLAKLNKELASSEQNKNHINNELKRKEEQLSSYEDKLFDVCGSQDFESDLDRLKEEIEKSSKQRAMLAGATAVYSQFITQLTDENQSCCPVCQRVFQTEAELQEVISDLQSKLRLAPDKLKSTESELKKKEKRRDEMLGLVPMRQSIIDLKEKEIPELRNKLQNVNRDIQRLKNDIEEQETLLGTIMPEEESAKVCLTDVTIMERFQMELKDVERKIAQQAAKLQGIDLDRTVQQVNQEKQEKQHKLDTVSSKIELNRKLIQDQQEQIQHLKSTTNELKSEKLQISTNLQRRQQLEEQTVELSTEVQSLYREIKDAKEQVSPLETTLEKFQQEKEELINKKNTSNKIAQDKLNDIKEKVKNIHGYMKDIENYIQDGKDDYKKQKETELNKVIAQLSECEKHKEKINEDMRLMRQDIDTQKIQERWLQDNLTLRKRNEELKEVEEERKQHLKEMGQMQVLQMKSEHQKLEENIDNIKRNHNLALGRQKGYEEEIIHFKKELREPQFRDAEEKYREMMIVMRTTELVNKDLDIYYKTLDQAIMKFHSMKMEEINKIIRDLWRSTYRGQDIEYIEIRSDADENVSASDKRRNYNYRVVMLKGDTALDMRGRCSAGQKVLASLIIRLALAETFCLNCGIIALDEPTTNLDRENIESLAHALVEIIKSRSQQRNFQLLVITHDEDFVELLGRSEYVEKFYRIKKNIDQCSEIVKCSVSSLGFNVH
# RAN = RAN (UniProt P62826)
# RNF20 = RNF20 (UniProt Q5VTR2)
# RPF1 = RPF1 (UniProt Q9H9Y2)
# RPF1, sequence (Q9H9Y2 whole entry): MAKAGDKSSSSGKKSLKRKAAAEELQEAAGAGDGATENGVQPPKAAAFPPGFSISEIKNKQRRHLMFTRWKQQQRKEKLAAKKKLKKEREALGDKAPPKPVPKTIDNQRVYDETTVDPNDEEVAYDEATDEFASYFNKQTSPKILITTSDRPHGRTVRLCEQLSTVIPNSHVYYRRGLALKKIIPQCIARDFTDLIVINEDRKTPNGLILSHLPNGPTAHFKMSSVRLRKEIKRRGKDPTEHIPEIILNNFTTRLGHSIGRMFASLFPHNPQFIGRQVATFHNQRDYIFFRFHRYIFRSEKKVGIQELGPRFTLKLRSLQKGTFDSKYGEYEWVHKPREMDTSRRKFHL
# RPLP2 = RPLP2 (UniProt P05387)
# RREB1 = RREB1 (UniProt Q92766)
# SIN3A = SIN3A (UniProt Q96ST3)
# RSL24D1 = RSL24D1 (UniProt Q9UHA3)
# RTCB = RTCB (UniProt Q9Y3I0)
# RUVBL2 = RUVBL2 (UniProt Q9Y230)
# RWDD1 = RWDD1 (UniProt Q9H446)
# SDHA = SDHA (UniProt P31040)
# SEH1L = SEH1L (UniProt Q96EE3)
# SEH1L, sequence (Q96EE3 whole entry): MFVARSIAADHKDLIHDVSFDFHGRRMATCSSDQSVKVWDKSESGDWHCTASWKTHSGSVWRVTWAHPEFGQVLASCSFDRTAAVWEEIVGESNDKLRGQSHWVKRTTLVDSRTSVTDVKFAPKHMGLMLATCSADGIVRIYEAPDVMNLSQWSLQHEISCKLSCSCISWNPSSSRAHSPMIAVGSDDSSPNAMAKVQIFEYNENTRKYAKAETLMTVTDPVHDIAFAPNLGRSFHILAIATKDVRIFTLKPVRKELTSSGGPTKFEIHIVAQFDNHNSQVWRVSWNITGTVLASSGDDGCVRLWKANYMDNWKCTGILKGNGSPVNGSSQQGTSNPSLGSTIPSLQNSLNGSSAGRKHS
# LSM4, sequence (Q9Y4Z0 whole entry): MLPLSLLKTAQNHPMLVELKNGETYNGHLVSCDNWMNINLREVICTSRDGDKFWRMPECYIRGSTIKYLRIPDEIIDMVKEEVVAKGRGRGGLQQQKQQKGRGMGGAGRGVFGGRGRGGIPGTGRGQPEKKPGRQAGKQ
# NUP98, P52948, sequence (P52948 whole entry): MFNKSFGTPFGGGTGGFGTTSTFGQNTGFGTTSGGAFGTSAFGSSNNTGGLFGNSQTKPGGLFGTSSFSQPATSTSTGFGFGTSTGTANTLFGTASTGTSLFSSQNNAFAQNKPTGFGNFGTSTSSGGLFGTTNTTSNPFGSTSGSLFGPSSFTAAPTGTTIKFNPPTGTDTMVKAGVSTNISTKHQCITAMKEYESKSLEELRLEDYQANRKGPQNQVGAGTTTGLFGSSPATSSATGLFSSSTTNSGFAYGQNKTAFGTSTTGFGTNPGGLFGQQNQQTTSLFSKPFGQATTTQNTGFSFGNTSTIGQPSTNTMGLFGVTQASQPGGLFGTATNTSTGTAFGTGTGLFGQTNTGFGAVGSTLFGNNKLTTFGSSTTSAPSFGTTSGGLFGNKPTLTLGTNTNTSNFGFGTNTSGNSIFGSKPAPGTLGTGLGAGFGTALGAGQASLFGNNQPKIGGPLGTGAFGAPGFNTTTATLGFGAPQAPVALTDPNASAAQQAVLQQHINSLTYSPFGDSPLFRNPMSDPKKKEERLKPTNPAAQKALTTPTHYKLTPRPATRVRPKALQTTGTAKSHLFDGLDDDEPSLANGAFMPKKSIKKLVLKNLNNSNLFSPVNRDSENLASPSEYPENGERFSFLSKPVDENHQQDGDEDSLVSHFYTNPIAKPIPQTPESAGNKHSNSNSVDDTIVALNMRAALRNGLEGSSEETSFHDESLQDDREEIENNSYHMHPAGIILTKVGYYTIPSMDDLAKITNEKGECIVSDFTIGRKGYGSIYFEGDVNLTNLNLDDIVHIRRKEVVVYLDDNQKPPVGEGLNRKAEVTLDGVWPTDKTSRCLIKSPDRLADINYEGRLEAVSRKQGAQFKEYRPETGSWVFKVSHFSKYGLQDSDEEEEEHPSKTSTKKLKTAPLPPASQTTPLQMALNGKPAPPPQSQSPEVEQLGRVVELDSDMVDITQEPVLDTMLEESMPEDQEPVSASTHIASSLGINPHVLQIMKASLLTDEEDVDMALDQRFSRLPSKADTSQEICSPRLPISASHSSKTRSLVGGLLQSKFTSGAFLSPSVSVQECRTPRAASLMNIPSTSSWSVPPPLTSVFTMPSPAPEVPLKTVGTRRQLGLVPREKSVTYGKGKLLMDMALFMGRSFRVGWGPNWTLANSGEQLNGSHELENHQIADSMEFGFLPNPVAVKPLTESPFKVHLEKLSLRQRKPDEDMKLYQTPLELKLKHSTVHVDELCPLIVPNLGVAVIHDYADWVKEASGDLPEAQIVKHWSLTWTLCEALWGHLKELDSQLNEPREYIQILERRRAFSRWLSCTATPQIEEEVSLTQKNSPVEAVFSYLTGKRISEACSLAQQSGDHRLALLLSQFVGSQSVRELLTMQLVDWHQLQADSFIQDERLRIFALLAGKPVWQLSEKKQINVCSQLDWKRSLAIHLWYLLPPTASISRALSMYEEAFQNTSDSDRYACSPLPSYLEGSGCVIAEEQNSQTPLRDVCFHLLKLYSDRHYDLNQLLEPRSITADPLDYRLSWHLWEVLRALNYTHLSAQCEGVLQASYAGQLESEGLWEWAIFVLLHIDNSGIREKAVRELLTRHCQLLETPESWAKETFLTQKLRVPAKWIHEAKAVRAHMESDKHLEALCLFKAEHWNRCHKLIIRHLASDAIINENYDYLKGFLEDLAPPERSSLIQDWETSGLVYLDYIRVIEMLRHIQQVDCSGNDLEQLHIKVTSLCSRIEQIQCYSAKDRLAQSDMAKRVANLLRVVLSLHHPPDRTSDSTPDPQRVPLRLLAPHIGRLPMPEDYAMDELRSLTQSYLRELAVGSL
# NDUFS7, O75251, sequence (O75251 whole entry): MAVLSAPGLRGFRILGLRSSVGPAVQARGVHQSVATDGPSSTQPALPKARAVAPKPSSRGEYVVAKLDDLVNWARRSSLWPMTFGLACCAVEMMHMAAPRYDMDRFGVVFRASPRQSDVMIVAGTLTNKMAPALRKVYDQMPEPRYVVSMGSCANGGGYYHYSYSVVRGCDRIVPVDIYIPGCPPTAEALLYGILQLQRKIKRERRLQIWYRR
# SEH1L, Q96EE3, sequence (Q96EE3 whole entry): as the sequence (Q96EE3 whole entry) above
substance,measurement,setting,value
"HNRNPK, P61978",cross-linked residues,HNRNPD,K198 - K197
"RAN, P62826",cross-linked residues,KPNB1,K71 - K23
"ELP6, Q0PNE2",cross-linked residues,ELP5,K116 - K78
"HBZ, P02008",cross-linked residues,HBA1,K140 - K8
"AURKB, Q96GD4",cross-linked residues,INCENP,K85 - K840
"PATL1, Q86TB9",cross-linked residues,LSM4,K398 - K80
"LSM7, Q9UK45",cross-linked residues,LSM4,K8 - K80
"MAD2L1, Q13257",cross-linked residues,MAD1L1,K122 - K666
"H1-5, P16401",cross-linked residues,MAP1B,K161 - K2291
"MAPKAPK2, P49137",cross-linked residues,MAPK14,K307 - K233
"EEF1E1, O43324",cross-linked residues,MARS1,K21 - K663
"COX6B1, P14854",cross-linked residues,MBOAT7,K47 - K468
"MCM4, P33991",cross-linked residues,MCM2,K819 - K807
"MCM7, P33993",cross-linked residues,MCM6,K75 - K197
"MCM2, P49736",cross-linked residues,MCM6,K591 - K517
"MCM3, P25205",cross-linked residues,MCM7,K435 - K236
"MED1, Q15648",cross-linked residues,MED4,K70 - K81
"PRKCSH, P14314",cross-linked residues,MYDGF,K436 - K161
"TPR, P12270",cross-linked residues,MYH9,K854 - K1614
"H1-2, P16403",cross-linked residues,MYO9B,K140 - K1390
"NAP1L1, P55209",cross-linked residues,NAP1L4,K87 - K105
"SMC2, O95347",cross-linked residues,NCAPD2,K1014 - K78
"NCBP2, P52298",cross-linked residues,NCBP1,K68 - K607
"NDUFA10, O95299",cross-linked residues,NDUFA5,K80 - K30
"NDUFS4, O43181",cross-linked residues,NDUFA6,K73 - K116
"NDUFS7, O75251",cross-linked residues,NDUFAF4,K55 - K107
same,cross-linked residues,NDUFS2,K136 - K78
"NOP2, P46087",cross-linked residues,NIP7,K423 - K72
"IFI35, P80217",cross-linked residues,NMI,K47 - K254
"NOP14, P78316",cross-linked residues,NOC4L,K535 - K342
"UTP15, Q8TED0",cross-linked residues,NOL7,K416 - K210
"NPM3, O75607",cross-linked residues,NPM1,K125 - K27
"PYCR2, Q96C36",cross-linked residues,NUDT5,K47 - K210
"NUP98, P52948",cross-linked residues,NUP160,K1749 - K1096
same,cross-linked residues,RAE1,K175 - K252
"CSE1L, P55060",cross-linked residues,NUP50,K726 - K62
"NUP214, P35658",cross-linked residues,NUP62,K755 - K371
"SEH1L, Q96EE3",cross-linked residues,NUP85,K314 - K59
"NUP62, P37198",cross-linked residues,NUP88,K415 - K642
"PPA1, Q15181",cross-linked residues,OSBPL11,K238 - K660
"PAFAH1B1, P43034",cross-linked residues,PAFAH1B2,K147 - K145
"DNAJC19, Q96DA6",cross-linked residues,PAM16,K93 - K82
"TFIP11, Q9UBB9",cross-linked residues,PAXBP1,K267 - K682
"IMMT, Q16891",cross-linked residues,PDE4DIP,K343 - K1022
"NOL9, Q5SY16",cross-linked residues,PELP1,K670 - K216
"PFKM, P08237",cross-linked residues,PFKP,K476 - K736
"RING1, Q06587",cross-linked residues,PHC2,K297 - K598
"SAP18, O00422",cross-linked residues,PNN,K74 - K109
"NPM1, P06748",cross-linked residues,PNO1,K267 - K77
same,cross-linked residues,RPL23A,K141 - K30
"SNU13, P55769",cross-linked residues,PRPF31,K86 - K315
"PSME1, Q06323",cross-linked residues,PSME2,K190 - K180
"SRSF11, Q05519",cross-linked residues,PUF60,K58 - K69
"MRE11, P49959",cross-linked residues,RAD50,K393 - K1190
"ACTR1B, P42025",cross-linked residues,RAD50,K324 - K651
"XPO1, O14980",cross-linked residues,RAN,K426 - K159
"RNF40, O75150",cross-linked residues,RNF20,K862 - K834
"MAK16, Q9BXY0",cross-linked residues,RPF1,K164 - K302
"WDR74, Q6RFH5",cross-linked residues,RPF1,K151 - K182
"RPLP1, P05386",cross-linked residues,RPLP2,K33 - K25
"HDAC1, Q13547",cross-linked residues,RREB1,K74 - K259
same,cross-linked residues,SIN3A,K220 - K552
"GTPBP4, Q9BZE4",cross-linked residues,RSL24D1,K448 - K88
"RTRAF, Q9Y224",cross-linked residues,RTCB,K185 - K492
"HAUS3, Q68CZ6",cross-linked residues,RUVBL2,K595 - K177
"DRG2, P55039",cross-linked residues,RWDD1,K311 - K166
"SDHB, P21912",cross-linked residues,SDHA,K167 - K167
"NUP43, Q8NFH3",cross-linked residues,SEH1L,K161 - K96
